High-throughput results from PubChem BioAssay.
The sample as a whole holds a higher share of hits than the screen did.
ST2 IL33 inh = IL1RL1 inhibition | Q01638 | AlphaLISA ST2-Fc/biotin-IL-33 interaction, 1 h | inhibition, % for hits at 17 µM | actives 2.3% (n = 78,000); in the data active means inhibition above about 30%
Target sequence (Q01638 whole entry, looked up): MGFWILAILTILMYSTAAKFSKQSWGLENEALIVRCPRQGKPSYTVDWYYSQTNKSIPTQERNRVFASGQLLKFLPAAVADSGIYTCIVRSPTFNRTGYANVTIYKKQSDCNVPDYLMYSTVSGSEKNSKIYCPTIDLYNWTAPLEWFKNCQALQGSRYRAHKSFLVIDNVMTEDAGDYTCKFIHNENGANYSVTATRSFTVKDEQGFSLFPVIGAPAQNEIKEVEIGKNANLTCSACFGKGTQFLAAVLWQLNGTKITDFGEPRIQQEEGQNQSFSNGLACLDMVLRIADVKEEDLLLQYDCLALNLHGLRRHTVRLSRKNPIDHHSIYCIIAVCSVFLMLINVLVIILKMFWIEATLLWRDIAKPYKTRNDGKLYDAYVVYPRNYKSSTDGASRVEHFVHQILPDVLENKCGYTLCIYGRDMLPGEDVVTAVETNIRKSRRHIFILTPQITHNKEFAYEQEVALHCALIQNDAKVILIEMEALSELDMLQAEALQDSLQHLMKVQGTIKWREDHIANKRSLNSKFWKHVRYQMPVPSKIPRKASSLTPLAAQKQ
The depositor's hits bear a star.

Screening COc1ccccc1C1C(Oc2ccccc2C)C(=O)N1c1cccc([N+](=O)[O-])c1 (stereo not given) returned ST2 IL33 inh 33%*.
c1ccc(-c2nnc(SCC3CCOCO3)n2-c2ccccc2)cc1 (stereo not given) was read as ST2 IL33 inh 31%*.
C=CCn1cc(-c2nc3c([nH]2)c(-c2cccnc2)nn3C)c(C)n1 was read as ST2 IL33 inh inactive.
Screening O=C(N[C@H]1CCN2C(=O)c3cc(-c4cccc(C(F)(F)F)c4)ccc3NC(=O)[C@@H]2C1)c1ccncc1 returned ST2 IL33 inh inactive.
For Cc1cc(/C=C(\C#N)C(=O)Nc2ccccc2)c(C)n1-c1ccc(F)cc1 the results were ST2 IL33 inh inactive.
For O=C(/C=C1\Sc2ccccc2NC1=O)NCc1cccnc1 the results were ST2 IL33 inh inactive.
Screening COc1ccc(CNC(=O)COc2cc(C)ccc2C)cc1 returned ST2 IL33 inh inactive.
CNC(=O)c1ccccc1N was read as ST2 IL33 inh inactive.
Cc1c(C(=O)O)cccc1-c1ccc(/C=C/[N+](=O)[O-])o1 was read as ST2 IL33 inh 61%*.
COc1ccc(S(=O)(=O)N2CCSC2c2ccc3c4c(cccc24)CC3)cc1 (stereo not given) was read as ST2 IL33 inh inactive.
Screening COc1ccc(/C=c2\sc3n(c2=O)CN(c2cccc(F)c2)CN=3)cc1OC returned ST2 IL33 inh inactive.
`COc1ccc(/C=C2\N=C(c3cccc(I)c3)OC2=O)cc1` gave ST2 IL33 inh 31%*.
For COc1ccc2oc(=Nc3ccccc3F)c(C(=O)NC(C)=O)cc2c1 the results were ST2 IL33 inh inactive.
Screening CCN(CC)CCN(C)Cc1cc(OC)c(OC)c(OC)c1 returned ST2 IL33 inh inactive.
`CCCCNc1ncnc2c1[nH]c1ccc(C)cc12` gave ST2 IL33 inh inactive.
`C(=Nc1cnc2ccccc2c1)c1c2n(c3ccccc13)CCCN2` gave ST2 IL33 inh 30%*.
Cc1ccc(S(=O)(=O)N2CCN(C(=O)CN3CCCC3)C2)cc1[N+](=O)[O-] was read as ST2 IL33 inh inactive.
`COC(=O)c1ccc(N2C(=O)[C@@H]3C4c5ccccc5C(c5ccccc54)[C@@H]3C2=O)cc1` gave ST2 IL33 inh inactive.
`CCN1C(=O)N(CCc2ccccc2)C2(CCN(Cc3cccc(OC)c3OC)CC2)C1=O` gave ST2 IL33 inh inactive.
Screening C=CCn1c(SCC(=O)Nc2ccccc2[N+](=O)[O-])nc2sc(CC)cc2c1=O returned ST2 IL33 inh 30%*.
Screening CCOC(=O)C1(Cc2ccc(Cl)cc2)CCN(C(=O)c2ccc3nccnc3c2)CC1 returned ST2 IL33 inh inactive.
Oc1c(Cl)cc(Br)cc1C=Nc1ccccc1 was read as ST2 IL33 inh inactive.
O=C(Nc1ccccc1I)c1cncc(Br)c1 was read as ST2 IL33 inh inactive.
For Cn1c2c(c(=O)n(C)c1=O)C(c1cc([N+](=O)[O-])ccc1O)C1=C(N2)c2ccccc2C1=O (stereo not given) the results were ST2 IL33 inh inactive.
For COCCNC(=O)c1cn(C)c(=O)c2c1c1ccccc1n2C the results were ST2 IL33 inh inactive.
CC(C)(C)c1ccc(OCC(O)CN2CCCC2)cc1 (stereo not given) was read as ST2 IL33 inh inactive.
For N#Cc1c(-c2ccccc2)cc(-c2cccc(Br)c2)nc1N the results were ST2 IL33 inh inactive.
O=C(CN1C(=O)S/C(=C/c2ccccc2)C1=O)Nc1ccccc1Cl was read as ST2 IL33 inh inactive.
`O=S(=O)(N=C(Nc1cccc(O)c1)c1ccccc1)c1ccc(Cl)cc1` gave ST2 IL33 inh inactive.
For O=C(Nc1ccccc1C(=O)O)c1ccc2c(c1)C(=O)N(c1ccccn1)C2=O the results were ST2 IL33 inh inactive.
For CCOC(=O)C1(Cc2ccccc2Cl)CCN(C(=O)CCOc2ccccc2)CC1 the results were ST2 IL33 inh inactive.
`O=C(O)/C=C1\NC(=O)c2ccccc21` gave ST2 IL33 inh inactive.
For CN(C)c1ncc2c(n1)CCCC2NCc1ccccc1-c1ccco1 (stereo not given) the results were ST2 IL33 inh inactive.
For CCOc1ccc(/C=C2\N=C(c3cccc(C)c3)OC2=O)cc1 the results were ST2 IL33 inh inactive.
Cn1c(C(=O)NCCCN2CCOCC2)cc2c(=O)n3ccccc3nc21 was read as ST2 IL33 inh inactive.
`CC(=O)c1ccc(N2CN=c3s/c(=C\c4ccc(I)o4)c(=O)n3C2)cc1` gave ST2 IL33 inh inactive.
For COc1cc(Br)c(Br)c(C=Nc2ccc(F)cc2)c1O the results were ST2 IL33 inh inactive.
Screening COc1cccc(NC(=O)/C(C#N)=C\c2cn(Cc3ccccc3)c3ccccc23)c1 returned ST2 IL33 inh 35%*.
CC1=C(C(=O)Nc2ccc(C)cc2C)C(c2ccc(F)cc2)n2nc(C(=O)OC(C)C)nc2N1 (stereo not given) was read as ST2 IL33 inh inactive.
`COc1ccc(N2COc3ccc(Cl)cc3C2)cc1` gave ST2 IL33 inh 37%*.
Screening O=[N+]([O-])c1ccc(CN2CCN(Cc3ccccc3)CC2)o1 returned ST2 IL33 inh inactive.
CC(C)Cn1cc(C(=O)NC2CCCC2)c2c3ccccc3n(C)c2c1=O was read as ST2 IL33 inh inactive.
`CCCN(CCC)C(=O)Cn1c(=O)n(-c2cc(OC)cc(OC)c2)c(=O)c2sccc21` gave ST2 IL33 inh inactive.
COc1ccc2c(c1)C(C)(C)C1(C=Cc3cc([N+](=O)[O-])cc(OC)c3O1)N2C (stereo not given) was read as ST2 IL33 inh 73%*.
`O=[N+]([O-])c1cccc2ccc(N3CCCCC3)nc12` gave ST2 IL33 inh 30%*.
CCOc1ccc(NC(=O)c2oc3ccccc3c2NC(=O)c2cc3ccccc3oc2=O)cc1 was read as ST2 IL33 inh inactive.
For CCOC(=O)c1cccnc1NCc1cccnc1N1CCN(C(C)=O)CC1 the results were ST2 IL33 inh inactive.
For O=c1c2c(nc(SCc3ccc(F)cc3)n1-c1ccc(F)cc1)CCS2 the results were ST2 IL33 inh inactive.
Screening O=C1NCCN2CCN(C(=O)c3ccc4c5c([nH]c4c3)CCCC5)CC12 (stereo not given) returned ST2 IL33 inh inactive.
Screening Cc1cc(Br)ccc1OCC(=O)NC1CC(C)(C)NC(C)(C)C1 returned ST2 IL33 inh inactive.
Screening COc1ccc(NCCN2C(=O)C3CC=C(Cl)CC3C2=O)cc1 (stereo not given) returned ST2 IL33 inh inactive.
For Cc1cnc(N2CCC(O)(c3ccccc3)CC2)nc1N(C)C the results were ST2 IL33 inh 35%*.
Screening CC(=O)Nc1ccc(S(=O)(=O)Nc2ccc(C(C)C)cc2)cc1 returned ST2 IL33 inh inactive.
`COc1ccccc1C(=O)Oc1ccc2c(c1)C(C)=CC(C)(C)N2` gave ST2 IL33 inh inactive.
Screening O=C(/C=C(/c1ccccc1)N1CCCCC1)c1ccc([N+](=O)[O-])cc1 returned ST2 IL33 inh 38%*.
For O=C(Cn1c(=O)n(-c2ccc(F)cc2F)c(=O)c2sccc21)NC1CCCC1 the results were ST2 IL33 inh inactive.
Screening C=CCn1c(=O)c2c(nc3n2CCN3c2ccc(C)c(C)c2)n(C)c1=O returned ST2 IL33 inh inactive.
Screening N=C1S/C(=C\c2ccc(O)cc2)C(=O)N1c1ccc(F)cc1 returned ST2 IL33 inh inactive.
